From PubChem BioAssay
Activity calls are given as the source filed them. Unless noted, how the calls were made is not given here.

Legend:
[1] = compounds binding Alexa647 anti-His antibody – biochemical, small-molecule microarray, 635 nm fluorescence, artefact control for SMM control protein annotation, primary screen (AID 1128); settings: higher = more signal;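 further: score merges feature fluorescence with signal-to-noise for each printed compound spot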
[2] = tested on: Human papillomavirus type 1a E7 protein (residues 1-88); assay: HPV1a E7 small-molecule binders, primary screen, biochemical, small-molecule microarray, residues 1-88, 635 nm (AID 1129); settings: small-molecule microarray binding, fluorescence 635 nm; higher = more signal
[3] = biological target: Focal adhesion kinase 1 (Homo sapiens) (UniProt Q05397); assay: PTK2 protein binding on printed compound slides – biochemical, small-molecule microarray, 635/667 nm fluorescence, BSA, DTT, primary screen (AID 1130); settings: 635 nm fluorescence, higher = more signal;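 further: composite of spot emission at 667 nm and signal to noise over triplicate slides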
[4] = tested on: Fibrinogen (Alexa647-labelled); assay: Alexa647-fibrinogen binding to printed small molecules – biochemical, small-molecule microarray, 635/667 nm fluorescence, artefact control for SMM control-protein annotation, profiling panel (AID 1131); settings: fibrinogen-A647 binding fluorescence, higher = more signal;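 further: z-score merges 667 nm fluorescence with per-spot signal-to-noise over triplicate slides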
[5] = biological target: Follistatin (Homo sapiens) (UniProt P19883); assay: FST protein binding to printed compounds – biochemical, small-molecule microarray, 635/667 nm fluorescence, primary screen (AID 1132); settings: 635 nm fluorescence, higher = more signal
[6] = biological target: Fibroblast growth factor 2 (Homo sapiens) (UniProt P09038); assay: basic fibroblast growth factor binding to printed compounds – biochemical, small-molecule microarray, 635/667 nm fluorescence, primary screen (AID 1133); settings: FGF2, fluorescence 635/667, higher = more signal
[7] = JC-1 mitochondrial potential readout, lung cancer cells – cell-based, A549, JC-1 fluorescence, basal, 24 h, 100 nL, profiling panel (AID 1138); settings: higher = more signal;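 further: A549 lung adenocarcinoma cells under basal conditions with no added stimulus; test concentration not given here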
[8] = tested on: Lefty1; assay: Lefty1 protein binding to printed compounds – biochemical, small-molecule microarray, 635/667 nm fluorescence, primary screen (AID 1139); settings: fluorescence 635/667, higher = more signal
[9] = tested on: wheat germ agglutinin (Triticum aestivum), Alexa647-labelled; assay: Alexa647-WGA lectin binding to printed small molecules – biochemical, small-molecule microarray, 635/667 nm fluorescence, artefact control for SMM control-protein annotation, profiling panel (AID 1140); settings: WGA-A647 binding, 635 nm fluorescence, higher = more signal;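 further: score merges 667 nm feature emission with signal to noise over triplicate slides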
[10] = biological target: Luciferin 4-monooxygenase (Photinus pyralis) (UniProt P08659); assay: inhibition of purified Photinus pyralis luciferase – biochemical, luminescence, purified enzyme, 2006 set, primary screen (AID 1141); settings: purified firefly luciferase, SteadyGlo luminescence, 30 min; higher = more signal, called active from +8 up or from −8 down;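 further: cell-free assay with purified firefly luciferase at 100 ng per well in PBS; test concentration not given here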
[11] = tested on: Wnt5a (protein binding on small-molecule microarray); assay: small molecules binding Wnt5a protein – biophysical, small-molecule microarray, 635/667 nm fluorescence, primary screen (AID 1142); settings: 635 nm fluorescence, higher = more signal;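 further: fluorescence read at 667 nm with signal to noise per printed feature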
[12] = ATP-based viability of Huh7 replicon cells – cell-based, CellTiter-Glo luminescence, basal, 48 h, cytotoxicity control for HCV replication inhibitor project, primary screen (AID 1143); settings: higher = more signal, called active from +8 up or from −8 down;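 further: Huh7 hepatoma cells carrying a hepatitis C replication reporter with no stimulus; test concentration not given here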
[13] = Pseudomonas biofilm growth suppression – PAO1 strain, BacTiter-Glo luminescence, LB-PBS, primary screen (AID 1144); settings: P. aeruginosa PAO1 biofilm, 12 h, higher = more signal
[14] = basal CRE-LacZ reporter activity in PC12 – cell-based, unstimulated, primary screen (AID 1145); settings: no forskolin, luminescence, 4.5 h, higher = more signal, called active from +8 up or from −8 down
[15] = forskolin-driven CRE-LacZ activity in PC12 – cell-based, CRE-LacZ reporter, forskolin-stimulated, primary screen (AID 1146); settings: luminescence, 4.5 h, higher = more signal, called active from +8 up or from −8 down;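 further: PC12 cells with 6xCRE LacZ reporter stimulated by forskolin 10 µM; beta-galactosidase reporter signal reflecting CREB driven transcription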
[16] = biological target: Streptavidin (Streptomyces avidinii) (UniProt P22629); assay: compounds binding control protein streptavidin – biophysical, small-molecule microarray, 635/667 nm fluorescence, artefact control for SMM compound annotation, primary screen (AID 1147); settings: higher = more signal;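 further: signal reflects streptavidin binding to arrayed compounds as a control protein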
[17] = probe aInhba binding on compound microarray – biochemical, small-molecule microarray, 635/667 nm fluorescence, primary screen (AID 1148); settings: higher = more signal;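 further: score merges 667nm spot fluorescence with signal-to-noise for antibody binding to printed compounds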
[18] = biological target: Torsin-1A (Homo sapiens) (UniProt O14656); assay: TOR1A wild-type binding on microarray – cell lysate, small-molecule microarray, lysate, 635/667 nm, primary screen (AID 1149); settings: COS7 hTOR1A-WT lysate, 635 nm fluorescence, higher = more signal
[19] = biological target: Torsin-1A (Homo sapiens) (UniProt O14656); assay: torsin A mutant lysate binding on microarrays – cell lysate, small-molecule microarray, COS7 lysate, 635/667 nm fluorescence, primary screen (AID 1150); settings: COS7 hTOR1A mutant lysate, 635 nm fluorescence, higher = more signal;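 further: score pools 667 nm emission and signal to noise measuring lysate protein binding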
[20] = tested on: Sonic hedgehog protein (Shh); assay: Sonic hedgehog microarray binding compounds – biochemical, small-molecule microarray, 635/667 nm fluorescence, primary screen (AID 1151); settings: 635 nm fluorescence, higher = more signal;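 further: Shh protein binding to compounds spotted on small-molecule microarray slides; score combines spot fluorescence intensity with signal-to-noise across triplicate slides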

Sequence of Follistatin (Homo sapiens) (P19883 whole entry, looked up): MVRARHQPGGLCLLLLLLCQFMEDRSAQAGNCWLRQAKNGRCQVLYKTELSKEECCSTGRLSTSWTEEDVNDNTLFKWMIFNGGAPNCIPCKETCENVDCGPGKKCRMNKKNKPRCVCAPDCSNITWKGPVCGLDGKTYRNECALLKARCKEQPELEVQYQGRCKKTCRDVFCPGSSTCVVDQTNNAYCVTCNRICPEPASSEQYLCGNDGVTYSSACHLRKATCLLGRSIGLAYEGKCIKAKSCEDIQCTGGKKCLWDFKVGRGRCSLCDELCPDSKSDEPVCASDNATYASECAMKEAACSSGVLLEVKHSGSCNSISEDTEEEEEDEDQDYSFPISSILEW
Sequence of Torsin-1A (Homo sapiens) (O14656 whole entry, looked up): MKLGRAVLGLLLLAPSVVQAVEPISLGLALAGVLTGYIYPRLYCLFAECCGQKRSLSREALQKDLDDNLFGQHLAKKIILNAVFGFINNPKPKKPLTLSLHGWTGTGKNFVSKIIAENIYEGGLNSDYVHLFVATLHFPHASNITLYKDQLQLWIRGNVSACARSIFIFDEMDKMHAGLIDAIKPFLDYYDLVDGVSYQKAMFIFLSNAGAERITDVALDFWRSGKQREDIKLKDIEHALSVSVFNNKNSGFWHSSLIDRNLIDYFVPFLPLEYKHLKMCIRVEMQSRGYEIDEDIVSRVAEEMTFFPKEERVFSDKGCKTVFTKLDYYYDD
Sequence of Focal adhesion kinase 1 (Homo sapiens) (Q05397 whole entry, looked up): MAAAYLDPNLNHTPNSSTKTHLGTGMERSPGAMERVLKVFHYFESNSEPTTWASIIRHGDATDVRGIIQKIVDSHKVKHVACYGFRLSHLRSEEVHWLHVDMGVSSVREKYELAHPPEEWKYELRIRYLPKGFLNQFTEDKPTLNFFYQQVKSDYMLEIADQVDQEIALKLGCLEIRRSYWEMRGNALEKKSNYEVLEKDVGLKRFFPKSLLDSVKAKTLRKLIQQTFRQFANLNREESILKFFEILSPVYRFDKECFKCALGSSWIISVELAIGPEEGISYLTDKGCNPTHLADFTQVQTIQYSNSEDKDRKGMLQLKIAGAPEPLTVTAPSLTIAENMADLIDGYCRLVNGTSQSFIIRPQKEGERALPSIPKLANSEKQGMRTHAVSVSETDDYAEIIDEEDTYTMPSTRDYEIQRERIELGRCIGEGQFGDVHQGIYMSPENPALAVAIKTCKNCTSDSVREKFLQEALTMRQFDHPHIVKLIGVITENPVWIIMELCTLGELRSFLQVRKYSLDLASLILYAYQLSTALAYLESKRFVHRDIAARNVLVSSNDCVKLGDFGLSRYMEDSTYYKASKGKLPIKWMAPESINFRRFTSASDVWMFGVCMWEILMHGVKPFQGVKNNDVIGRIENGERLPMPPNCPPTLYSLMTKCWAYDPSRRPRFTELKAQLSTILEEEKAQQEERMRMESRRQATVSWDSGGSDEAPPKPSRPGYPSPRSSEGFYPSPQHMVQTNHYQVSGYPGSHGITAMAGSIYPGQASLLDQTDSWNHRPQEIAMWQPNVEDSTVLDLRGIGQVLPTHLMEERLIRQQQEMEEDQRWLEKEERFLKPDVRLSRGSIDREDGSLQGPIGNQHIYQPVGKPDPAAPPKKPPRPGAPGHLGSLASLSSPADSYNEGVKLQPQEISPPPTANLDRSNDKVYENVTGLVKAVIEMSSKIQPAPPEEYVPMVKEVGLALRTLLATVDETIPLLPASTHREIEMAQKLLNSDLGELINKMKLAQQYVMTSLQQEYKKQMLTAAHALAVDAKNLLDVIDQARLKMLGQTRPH
Sequence of Luciferin 4-monooxygenase (Photinus pyralis) (P08659 whole entry, looked up): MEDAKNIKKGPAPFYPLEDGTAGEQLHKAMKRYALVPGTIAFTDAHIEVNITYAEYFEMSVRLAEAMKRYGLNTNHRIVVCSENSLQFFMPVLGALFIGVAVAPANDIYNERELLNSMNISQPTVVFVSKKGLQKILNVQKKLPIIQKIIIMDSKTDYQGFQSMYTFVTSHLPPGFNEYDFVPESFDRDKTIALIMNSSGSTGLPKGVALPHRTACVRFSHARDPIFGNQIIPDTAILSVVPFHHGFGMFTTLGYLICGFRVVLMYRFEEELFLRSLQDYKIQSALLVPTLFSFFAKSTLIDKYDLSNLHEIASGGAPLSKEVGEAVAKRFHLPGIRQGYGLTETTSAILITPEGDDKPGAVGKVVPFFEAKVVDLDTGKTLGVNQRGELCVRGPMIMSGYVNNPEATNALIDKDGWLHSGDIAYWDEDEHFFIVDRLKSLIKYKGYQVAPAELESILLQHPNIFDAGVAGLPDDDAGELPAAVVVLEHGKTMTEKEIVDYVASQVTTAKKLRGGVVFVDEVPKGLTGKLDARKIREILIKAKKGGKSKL
Sequence of Fibroblast growth factor 2 (Homo sapiens) (P09038 whole entry, looked up): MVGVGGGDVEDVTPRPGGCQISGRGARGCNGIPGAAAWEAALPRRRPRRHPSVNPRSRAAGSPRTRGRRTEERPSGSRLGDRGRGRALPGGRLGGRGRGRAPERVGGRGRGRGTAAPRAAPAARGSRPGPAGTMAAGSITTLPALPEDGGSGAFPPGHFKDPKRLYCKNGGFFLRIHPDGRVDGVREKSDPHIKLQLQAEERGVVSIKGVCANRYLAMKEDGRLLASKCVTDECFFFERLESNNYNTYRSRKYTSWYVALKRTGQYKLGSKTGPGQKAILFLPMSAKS
Sequence of Streptavidin (Streptomyces avidinii) (P22629 whole entry, looked up): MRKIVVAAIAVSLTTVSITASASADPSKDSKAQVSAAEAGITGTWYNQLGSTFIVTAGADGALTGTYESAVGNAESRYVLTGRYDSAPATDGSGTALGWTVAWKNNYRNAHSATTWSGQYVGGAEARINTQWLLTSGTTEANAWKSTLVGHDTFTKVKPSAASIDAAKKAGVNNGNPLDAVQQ

SMILES | composite z-score [1] | composite z-score [2] | composite z-score [3] | composite z-score [4] | composite z-score [5] | composite z-score [6] | z-score [7] | composite z-score [8] | composite z-score [9] | z-score [10] | composite z-score [11] | z-score [12] | z-score [13] | z-score [14] | z-score [15] | composite z-score [16] | composite z-score [17] | composite z-score [18] | composite z-score [19] | composite z-score [20]
C=CCOC(=O)[C@H]1[C@@H]2C(=O)O[C@@H](c3ccccc3)[C@@H](c3ccccc3)N2[C@@H](c2ccc(OCCOC(=O)[C@H]3C[C@H]4C(=O)N[C@@H](CCCCN(C)C)C(=O)N4[C@H]3c3ccc(O)cc3)cc2)[C@]12C(=O)Nc1ccccc12 | -0.127 | 1.13 | 0.806 | -0.104 | 1.43 | 1.59 | -0.58 | 1.5 | 0.0515 | -0.552 (inactive) | 0.468 | -1.73 (inactive) | -0.063 (inactive) | -0.122 (inactive) | -0.322 (inactive) | -0.0375 | 0.0748 | 0.539 | 0.674 | 1.42
CN(C)CCCNC(=O)[C@@]1(Cc2ccccc2I)c2ccccc2C(=O)N(Cc2ccccc2Cl)[C@H]1c1ccc(CO)cc1 | -0.528 | 1.08 | 0.224 | 0.788 | -0.292 | -0.717 | -1.18 | -0.615 | 0.73 | 0.122 (inactive) | 0.228 | -5.9 (inactive) | 0.599 (inactive) | 0.0548 (inactive) | 2.02 (inactive) | 0.592 | 0.397 | -0.155 | -0.609 | -0.0692
COc1cc(C(O)C2C=CC3C(=O)NC(=O)C3N2Nc2ccc(Cl)cc2Cl)cc(OC)c1OC (stereo not given) | 1.32 | 1.24 | 0.105 | 0.866 | 1.14 | -0.0812 | 0.275 | 0.286 | 0.871 | -0.0332 (inactive) | 0.273 | 0.127 (inactive) | -0.591 (inactive) | 0.622 (inactive) | 0.472 (inactive) | 1.59 | 0.115 | -0.69 | 0.81 | 0.245
COc1ccc([Si](C)(C)[C@@H]2[C@@H](CC(=O)N(CCO)Cc3ccccc3)O[C@]3(C(=O)N(C)c4c(Br)cc(C)cc43)[C@H]2C)cc1 | 0.926 | 0.304 | 0.19 | -0.537 | 1.08 | 0.957 | -1.33 | 1.17 | 0.114 | -0.314 (inactive) | 0.312 | -5.28 (inactive) | 0.336 (inactive) | 18.2 (active) | 0.429 (inactive) | -0.212 | -0.152 | 0.268 | -0.0496 | 1.91
